The nature of test [1]: NCI Yeast Anticancer Drug Screen. Data for the rad50 strain (AID 155).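 Also: 0% = growth of vehicle-only cultures of the same strain.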 The following applies: S. cerevisiae rad50 strain growth inhibition, stronger effect = higher value. In short, it runs like this: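 Cells are treated with compound, grown, and their growth is then scored against vehicle-only cultures of the same repair-deficient yeast strain.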
Test [2] in a line: NCI Yeast Anticancer Drug Screen. Data for the mec2-1 strain (AID 157). Particulars: S. cerevisiae mec2-1 strain, stronger effect = higher value. In short, it runs like this:
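Compounds were applied to mec2-1 yeast cells. Their growth was then compared with that of vehicle-treated cultures to give growth inhibition.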

Test [3] in a line: NCI Yeast Anticancer Drug Screen. Data for the cln2 rad14 strain (AID 165).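 Also: 0% = growth equal to vehicle treated cultures.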 Particulars: S. cerevisiae cln2 rad14 strain, stronger effect = higher value. In short, it runs like this:
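Strain: cln2 rad14 yeast, altered in cell cycle control and DNA damage repair. Read-out: growth inhibition vs vehicle.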

Test [4] can be described thus: NCI Yeast Anticancer Drug Screen. Data for the bub3 strain (AID 167). Particulars: S. cerevisiae bub3 mutant strain, stronger effect = higher value. In short, it runs like this: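 Part of a panel of yeast mutants defective in DNA damage repair or cell cycle regulation. Each strain is grown with compound, and inhibition is calculated relative to solvent-treated cultures.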
Test [5] in a line: NCI Yeast Anticancer Drug Screen. Data for the mlh1 rad18 strain (AID 175). Particulars: S. cerevisiae mlh1 rad18 strain growth inhibition, stronger effect = higher value. In short, it runs like this:
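A repair-deficient yeast strain is exposed to test compound, and growth is scored relative to vehicle-treated controls.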

Test [6] in a line: NCI Yeast Anticancer Drug Screen. Data for the sgs1 mgt1 strain (AID 161).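 Also: 0% = growth of cultures given vehicle only.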 The following applies: S. cerevisiae sgs1 mgt1 strain, stronger effect = higher value. In short, it runs like this: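 Percent growth inhibition was derived by comparing compound-exposed mutant yeast with vehicle-exposed cultures. The strain carries alterations in DNA damage repair.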
[7] abbreviates: at 5.0 µM (retest, dose inferred, filed as 0.5).
Setting [8] is: at 50.0 µM (retest, dose inferred, filed as 5.0).

Where “and” joins values, the source holds several entries; their conditions need not be identical. Equal entries are not always repeated. Compounds without any hit were thinned out: in the full panel of roughly 79,000, 15% have a hit. Unmarked numbers belong to inactive results. Calls of active or inactive are those of the source. Rule as the data show it: active = growth inhibition above about 70%; inactive = the rest.

Take `COc1ccccc1NC(=O)Oc1ccc(C(C)(CCC(=O)O)c2ccc(OC(=O)Nc3ccccc3OC)cc2)cc1`: the growth inhibition in test [1] (setting [7]) was -2%; in test [1] (setting [8]), 13%; in test [1] (at 50.0 µM), -9.65%; in test [2] (setting [7]), 8%; in test [2] (setting [8]), 25%; in test [2] (at 50.0 µM), -1.8%. The growth inhibition in test [3] (setting [7]) is 2%; in test [3] (setting [8]), -20%; in test [3] (at 50.0 µM), 39.8%; in test [4] (setting [7]), 0%; in test [4] (setting [8]) it was 15%; in test [4] (at 50.0 µM) it was 8.05%. Besides, the growth inhibition in test [5] (setting [7]) was -26%; in test [5] (setting [8]) it was -45%; in test [5] (at 50.0 µM), -24.6%.

Regarding `O=c1oc(-c2ccccc2)nc2ccccc12`, the growth inhibition in test [1] (setting [7]) was 4%; in test [1] (setting [8]), 41%; in test [1] (at 50.0 µM) it was 76.5% (active); in test [6] (setting [7]) it was 0%; in test [6] (setting [8]), 9%; in test [6] (at 50.0 µM), 58.9%. Besides, the growth inhibition was 4% in test [3] (setting [7]); 4% in test [3] (setting [8]); 27.5% in test [3] (at 50.0 µM); 0% in test [4] (setting [7]); 11% in test [4] (setting [8]); 38.9% in test [4] (at 50.0 µM). For the same compound, the growth inhibition in test [5] (setting [7]) is -4%; in test [5] (setting [8]) it was 20%; in test [5] (at 50.0 µM), 42.8%.

On to `S=c1ncc2c([nH]1)C1c3ccccc3C2c2ccccc21`, for which the growth inhibition is -9% in test [1] (setting [7]); 98% (active) in test [1] (setting [8]); 86% (active) in test [1] (at 50.0 µM); -6% in test [2] (setting [7]); 98% (active) in test [2] (setting [8]); 92% (active) in test [2] (at 50.0 µM). Moreover, the growth inhibition is 27% in test [3] (setting [7]); 99% (active) in test [3] (setting [8]); 88% (active) in test [3] (at 50.0 µM); 16% in test [4] (setting [7]); 98% (active) in test [4] (setting [8]); 92.4% (active) in test [4] (at 50.0 µM). Further, the growth inhibition in test [5] (setting [7]) was -1%; in test [5] (setting [8]), 98% (active); in test [5] (at 50.0 µM) it was 90.5% (active).

As for `Cc1cnc2cccc(Cl)c2c1Cl`, the growth inhibition is 3% in test [1] (setting [7]); 27% in test [1] (setting [8]); 80.8% (active) in test [1] (at 50.0 µM); 19% in test [6] (setting [7]); 6% in test [6] (setting [8]); 35.5% in test [6] (at 50.0 µM). For the same compound, the growth inhibition in test [3] (setting [7]) was -42%; in test [3] (setting [8]), 4%; in test [3] (at 50.0 µM), 34%; in test [4] (setting [7]), -4%; in test [4] (setting [8]) it was 14%; in test [4] (at 50.0 µM), 27%. For the same compound, the results for the growth inhibition in test [5] (setting [7]), in test [5] (setting [8]) and in test [5] (at 50.0 µM) were -15%, 31% and 20.6%, respectively.

With `CC(CN(C)C)C(=O)c1ccccc1` (stereo not drawn), the growth inhibition is -3.95% and -8.85% and 34% in test [1] (at 50.0 µM); -43.7% and -18.4% and 16.6% in test [2] (at 50.0 µM); -4.85% and -15.9% and 18.1% in test [6] (at 50.0 µM); 20.3% and -14.4% and 14.4% in test [3] (at 50.0 µM); -23.1% and -11.6% and 18.4% in test [4] (at 50.0 µM); 0.3% and -18.9% and 23.1% in test [5] (at 50.0 µM).

`O=CC(O)C(O)C(O)C(O)C(O)CO` (stereo not drawn): the growth inhibition is -13.5% and 36% and -23.8% in test [1] (at 50.0 µM); -1.55% and -10.8% and -7.35% in test [2] (at 50.0 µM); -8.85% and -1.5% and -6.45% in test [6] (at 50.0 µM); -56.4% and -44.2% and -19.8% in test [3] (at 50.0 µM); 7.5% and 25.1% and -0.4% in test [4] (at 50.0 µM); -12.4% and 19.2% and 4.25% in test [5] (at 50.0 µM).

As to `NC(CC(=O)O)c1ccccc1` (stereo not drawn), the growth inhibition in test [1] (at 50.0 µM) is 6.2% and -0.2% and -0.5%; in test [2] (at 50.0 µM) it was 8.8% and -3.45% and -4.3%; in test [6] (at 50.0 µM), -5.95% and 2.35% and -0.05%; in test [3] (at 50.0 µM) it was 14.2% and -33.1% and -4.9%; in test [4] (at 50.0 µM), -12.7% and -10.4% and -18.2%; in test [5] (at 50.0 µM) it was -8.9% and 9.75% and -24.9%.

For `Nc1cccc2c1[nH]c(=O)c1ccccc12`, the growth inhibition is 7% in test [1] (setting [7]); 70% (active) in test [1] (setting [8]); 78.8% (active) in test [1] (at 50.0 µM); 5% in test [2] (setting [7]); 31% in test [2] (setting [8]); 64% in test [2] (at 50.0 µM). Also, the growth inhibition in test [3] (setting [7]) is -4%; in test [3] (setting [8]) it was 40%; in test [3] (at 50.0 µM) it was 77.9% (active); in test [4] (setting [7]) it was -3%; in test [4] (setting [8]) it was 98% (active); in test [4] (at 50.0 µM), 75.8% (active). Besides, the growth inhibition in test [5] (setting [7]) was 9%; in test [5] (setting [8]), 97% (active); in test [5] (at 50.0 µM), 91.2% (active).

Turning to `CC1CCCC(C(c2c[nH]c3ccccc23)c2c[nH]c3ccccc23)C1=O` (stereo not drawn), the growth inhibition was 1% in test [1] (setting [7]); 98% (active) in test [1] (setting [8]); 96.8% (active) in test [1] (at 50.0 µM); 1% in test [2] (setting [7]); 98% (active) in test [2] (setting [8]); 58.6% in test [2] (at 50.0 µM). The growth inhibition is 0% in test [3] (setting [7]); 98% (active) in test [3] (setting [8]); 76.3% (active) in test [3] (at 50.0 µM); -11% in test [4] (setting [7]); 96% (active) in test [4] (setting [8]); 46% in test [4] (at 50.0 µM). Besides, the growth inhibition is -5% in test [5] (setting [7]), 98% (active) in test [5] (setting [8]) and 97.2% (active) in test [5] (at 50.0 µM).

As to `CN1CCN(CC(=O)c2c(-c3ccccc3)[nH]c3ccccc23)CC1`, the growth inhibition in test [1] (setting [7]) is 68%; in test [1] (setting [8]) it was 4%; in test [1] (at 50.0 µM), 33.2%; in test [6] (setting [7]), 66%; in test [6] (setting [8]), 7%; in test [6] (at 50.0 µM), 9.45%. The growth inhibition is 50% in test [3] (setting [7]); 21% in test [3] (setting [8]); 33.1% in test [3] (at 50.0 µM); 58% in test [4] (setting [7]); 4% in test [4] (setting [8]); -9.9% in test [4] (at 50.0 µM). Also, the growth inhibition in test [5] (setting [7]) was 80% (active); in test [5] (setting [8]), 1%; in test [5] (at 50.0 µM), 8.15%.

Consider `O=C(CCc1ccccc1)COC(=O)c1ccc([N+](=O)[O-])cc1`, for which the growth inhibition in test [1] (setting [7]) was -13%; in test [1] (setting [8]), -14%; in test [1] (at 50.0 µM), -10.4%; in test [2] (setting [7]) it was -2%; in test [2] (setting [8]), -25%; in test [2] (at 50.0 µM), 3.45%. The growth inhibition in test [6] (setting [7]) was -6%; in test [6] (setting [8]), 8%; in test [6] (at 50.0 µM) it was -3.6%; in test [4] (setting [7]), -1%; in test [4] (setting [8]), -7%; in test [4] (at 50.0 µM), 55%. The figures for the growth inhibition in test [5] (setting [7]), in test [5] (setting [8]) and in test [5] (at 50.0 µM) were -15%, -23% and 16.4%, respectively.

Regarding `COC(=O)C(C#N)C(c1ccccc1)c1c[nH]c2ccccc12` (stereo not drawn), the growth inhibition in test [1] (setting [7]) was -3%; in test [1] (setting [8]), 75% (active); in test [1] (at 50.0 µM), 77.2% (active); in test [6] (setting [7]) it was -5%; in test [6] (setting [8]), 63%; in test [6] (at 50.0 µM) it was 55.7%. Moreover, the growth inhibition in test [3] (setting [7]) was -52%; in test [3] (setting [8]) it was 82% (active); in test [3] (at 50.0 µM), 24.1%; in test [4] (setting [7]) it was -7%; in test [4] (setting [8]), 71% (active); in test [4] (at 50.0 µM), -4.8%. For the same compound, the growth inhibition in test [5] (setting [7]) was -14%; in test [5] (setting [8]) it was 89% (active); in test [5] (at 50.0 µM), 71% (active).

The values above are taken from PubChem BioAssay (NCI).
